Compound activity (PubChem)
A selection: hits, their analogues and other compounds. The true share with any hit is near 0.75%.
Sa RN4220 lethal: S. aureus RN4220 growth inhibition | OD600, 16 h | inhibition, % (no concentration beside the values) | 330,000 compounds, 0.33% hits | AID 1259311; in the data active = inhibition above about 85%
ugtP null kill: kills S. aureus RN4220 lacking UgtP | 330,000 compounds, 0.54% hits | growth inhibition, % (concentration not given with the values) | S. aureus RN4220 ugtP deletion, OD600 growth, 16 h; in the data active = growth inhibition above about 68%
Mtb BioA inh: blocks M. tuberculosis BioA enzyme activity. purified M. tuberculosis BioA enzyme, plate reader. AID 602481. 360,000 compounds, 0.096% hits. inhibition, % at 9.99 µM; in the data active = inhibition above about 40%; inconclusive = no clear call, values can overlap the other calls
Mtb hypoxia rep: Mtb hypoxia fluorescent reporter inhibition; fluorescence inhibition, % (test concentration not listed); M. tuberculosis hypoxia-regulated fluorescent reporter, fluorescence; 300,000 compounds, 0.1% hits; AID 1159583; in the data active = fluorescence inhibition mostly above about 23%, no sharp cut-off; inactive = mostly below about 17%
Y pestis TopoI: blocks Yersinia pestis topoisomerase I activity; Y. pestis Topo-I cleavage product accumulation, plate reader; activity, % at 10 µM; 360,000 compounds, 0.064% hits; in the data active = activity above about 50%, passing the limit was not always enough; inconclusive = no clear call, values can overlap the other calls
TcdB GH inh: blocks C. difficile toxin B glycohydrolase activity | 350,000 compounds, 0.24% hits | TcdB glycohydrolase enzymatic assay, plate reader | inhibition, % at 9.99 µM; in the data active = inhibition above about 10%
A number is an active result; . = inactive; ? = inconclusive; / = not tested or not shown; ! = a repeat was not active.

SMILES	Sa RN4220 lethal	ugtP null kill	Mtb BioA inh	Mtb hypoxia rep	Y pestis TopoI	TcdB GH inh
CC1c2cccc(O)c2C(=O)C2C(=O)C3(O)C(=O)C(C(N)=O)C(=O)C(N(C)C)C3C(O)C21 (centres undefined)	93	99	/	/	/	/
CCN1/C(=C/c2cccc[n+]2C)Sc2ccc(OC)cc21	/	/	.	/	.	.
NC(=O)C(Cc1cc2ccccc2s1)NC(=O)C1CC2(CC(c3cccc(NC(=O)C4CCC(=O)N4)c3)=NO2)CN1C(=O)C=Cc1c(F)cccc1Cl (centres undefined)	.	.	/	.	/	/
C/C(C=NN1CCN(Cc2ccccc2)CC1)=C\c1ccccc1	.	.	/	.	/	/
CC(=O)c1ccc2noc(-c3ccccc3)c2c1	.	.	.	.	.	.
O=C(COC(=O)C1CC2CCCC(C1)C2=O)Nc1ccc(F)c(Cl)c1 (centres undefined)	.	.	.	22	.	.
O=C(NCc1ccccc1)C1Cc2c(-c3cccc(F)c3)ccnc2O1 (centres undefined)	/	/	.	/	.	11
CC(C)CC1NC(=O)c2cc3ccccc3cc2-n2c1nc1cc(Cl)ccc1c2=O (centres undefined)	/	/	.	/	54	.
CCCCn1c(N)c(N(CC)C(=O)c2cccs2)c(=O)[nH]c1=O	.	.	.	.	.	11
O=C(CSc1ccc(Cl)cc1)c1ccco1	.	.	/	.	.	/
C=C(C)C(O)CC/C(C)=C/Cc1c(O)ccc(C(=O)/C=C/c2ccc(O)cc2)c1O (centres undefined)	99	91	.	/	.	.
Cc1ccc(C(=O)COC(=O)c2cc(=O)[nH]c3ccccc23)cc1	.	.	/	.	.	11.2
C/C(=N\Nc1cc(N2CCOCC2)ncn1)c1ccc(O)cc1	/	/	.	/	.	28
COc1ccc(-c2noc(-c3ccccc3-c3ccccc3)n2)cc1	.	88	.	.	.	/
O=c1[nH]c2ccc(NC(=NS(=O)(=O)c3ccccc3)c3ccccc3)cc2[nH]1	.	.	/	.	/	/
CCOc1ccc(S(=O)(=O)Nc2ccc(C(=O)NN=Cc3c(C)nn(-c4ccccc4)c3N3CCCC3)cc2)cc1	.	.	/	.	/	/
Cc1cc(C(=O)CSc2nc(N)cc(N)n2)c(C)n1CC1CCCO1 (centres undefined)	.	.	.	.	.	.
O=C1CCC(O)CCN1CCC(Sc1ccc(Br)cc1)c1ccccc1 (centres undefined)	.	.	/	.	/	/
NNC(=O)CCc1nc2ccc(O)cc2[nH]1	/	/	.	/	.	14
CCN(CC)c1ccc(C=C2C(=O)N(C)C(=S)N(C)C2=O)o1	.	.	.	46	.	.
CCOC(=O)N1CCN(C(=S)NC(=O)c2cccc(OC)c2)CC1	.	.	.	.	.	.
O=C1C=C(c2ccc3c(c2)oc2ccccc23)CC(c2ccc(Cl)cc2)C1 (centres undefined)	.	.	/	.	/	/
O=C1/C(=C\c2cc(Br)cc(Br)c2O)SC(=S)N1Cc1ccccc1	100	100	.	.	.	/
COc1cc2oc3ccc(C#Cc4ccccn4)cc3c(=O)c2cc1OC	.	.	.	.	.	11
CNC(=O)C[C@@H]1CC[C@H]2[C@@H](COc3ccc(NS(=O)(=O)c4ccccc4C)cc3C(=O)N2C)O1	/	/	.	/	/	.
SMILES	Sa RN4220 lethal	ugtP null kill	Mtb BioA inh	Mtb hypoxia rep	Y pestis TopoI	TcdB GH inh
CCOC(=O)[C@@H]1[C@H]2COc3ccc(Br)cc3[C@@H]2N2C(=O)N(c3ccc(Br)cc3)C(=O)[C@]12C	/	/	.	/	.	14!
FC(F)(F)c1ccc(-c2cccc3c2C2CC3CCN2)cc1 (centres undefined)	/	/	.	/	.	.
O=C(O)c1ccc(C=NN2CCN(C3c4ccccc4-c4ccccc43)CC2)cc1	.	.	/	.	/	/
c1ccc(-c2onc(-c3ccco3)c2-c2ccc3[nH]ccc3c2)cc1	.	85	.	.	.	.
NC(=NOS(=O)(=O)c1ccccc1)c1ccncc1	.	.	/	.	/	/
O=C(C[C@H]1C[C@@H]2c3cc(NC(=O)c4ccc5c(c4)OCO5)ccc3O[C@@H]2[C@H](CO)O1)NCc1cccc(F)c1	/	/	.	/	/	.
O=C(C1CCC1)N1CCc2cc(S(=O)(=O)N3CCCCC3)ccc21	.	.	.	.	.	.
Fc1cccc(C=NNC(=S)Nc2ccccc2Cl)c1	.	93	/	.	/	/
CCN(CC)CCCNC(=O)c1cc(-c2ccccc2)c(N2CCCCC2)s1	.	88	.	.	.	.
COc1ccc(-c2nnc(NC(=O)c3cc(Cl)ccc3Cl)o2)cc1	.	100	.	.	.	.
O=c1c2ccccc2nc(/C=C/c2ccc([N+](=O)[O-])o2)n1CCCO	114	99	.	/	.	/
O=C(OCC(=O)N1CCCc2ccccc21)c1ccc(S(=O)(=O)C(F)F)cc1	.	.	/	.	.	.
Oc1ccc(CCc2ccccn2)cc1	/	/	.	/	.	14
COc1ccc(NC2CCCN(C(=O)CN3CCOC3=O)C2)cc1 (centres undefined)	.	.	.	.	.	.
Cn1nnnc1SCC1=C(C(=O)O)N2C(=O)[C@@H](NC(=O)[C@H](O)c3ccccc3)[C@H]2SC1	/	/	.	/	.	/
Cc1cc(N2CCCC2=O)cc(C)c1S(=O)(=O)Nc1c(C)nn(C)c1C	.	.	.	.	.	42
Nc1nnnn1CC(=O)NN=Cc1cc([N+](=O)[O-])ccc1O	93	.	/	.	/	/
O=C(NN=C1CC2CC=CC12)c1ccc(O)cc1 (centres undefined)	.	.	/	.	/	/
COc1ccccc1C1NC(=O)NC(C)=C1C(=O)OC1CCCCC1 (centres undefined)	.	.	.	.	.	11
CC1(CC(=O)NN=Cc2ccc(-c3ccc(C(=O)O)cc3)o2)OCCO1	.	.	/	.	/	/
Cc1cnc(C(=O)Nc2ccc(-n3cnnn3)cc2)cn1	.	.	.	.	.	/
CC(=O)n1cc(C2C=C(C(=O)Nc3ccccc3)OC(OCc3ccc(CO)cc3)C2)c2ccccc21 (centres undefined)	.	.	/	.	/	/
O=C(NCc1cccnc1)c1cc(C2CCCCN2S(=O)(=O)c2cccc3cccnc23)on1 (centres undefined)	/	/	.	/	.	10
COc1cc(O)c(CC=C(C)C)c(O)c1C(=O)CCc1ccc(O)cc1	.	92	.	/	.	.
NC(=O)c1oc2ccccc2c1NC(=O)c1ccc([N+](=O)[O-])o1	100	100	.	/	.	.
SMILES	Sa RN4220 lethal	ugtP null kill	Mtb BioA inh	Mtb hypoxia rep	Y pestis TopoI	TcdB GH inh
ONC(=Nc1ccccc1Cl)c1ccccc1Cl	/	/	.	/	.	17
Cc1ccc(NC(=O)CC2SC(=NN=Cc3ccco3)NC2=O)cc1Cl (centres undefined)	.	.	/	.	/	/
COc1ccc(NC(=O)c2cc(C)nc3ccccc23)c(OC)c1	/	/	/	/	.	12
O=C(O)c1cccc(NC(=O)c2cccc(S(=O)(=O)Nc3cccc([N+](=O)[O-])c3)c2)c1	.	.	.	.	.	.
O=C(N/N=C/c1cc([N+](=O)[O-])ccc1O)C1CC1	/	/	.	/	.	.
COc1cc(/C=C/C(=O)c2ccc([N+](=O)[O-])o2)ccc1O	/	/	.	/	.	12
